Values joined by “and” are separate entries in the source; they are usually repeats but may differ in a detail not shown here. Identical values can stand only once. Active and inactive are the calls of the source. Entries that show only a call come without a potency. Unless noted, calls follow the shape of the dose curve; as a rule, active = well fitted curve in the direction sought with a large enough effect in the repeat runs; inconclusive = weak or mixed curves; inactive = no such curve, though single readings can be large; an effect the other way counts as inactive or inconclusive.
Assays:
[1] = qHTS assay to identify small molecule antagonists of the glucocorticoid receptor (GR) signaling pathway - cell viability counter screen (AID 720693); also: nearly all actives have a fitted effect of over 55% in size; also: potency is read from the fitted curve at half-maximal effect
[2] = qHTS assay for identifying genotoxic compounds that show differential cytotoxicity against isogenic chicken DT40 cell lines with known DNA damage response pathways - wild type cell line (AID 743012); also: nearly all actives have a fitted effect of over 60% in size; also: potency is read from the fitted curve at half-maximal effect
Procedure, shortened: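 Wild-type DT40 cells (300/well) exposed to compounds for 40 hours at 37 C/5% CO2. Viability read by CellTiter-Glo luminescence after 30 min at room temperature.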

[3] = qHTS assay for identifying genotoxic compounds that show differential cytotoxicity against isogenic chicken DT40 cell lines with known DNA damage response pathways - Rev3 mutant cell line (AID 743014); also: nearly all actives have a fitted effect of over 55% in size; also: potency is read from the fitted curve at half-maximal effect
[4] = qHTS assay for identifying genotoxic compounds that show differential cytotoxicity against isogenic chicken DT40 cell lines with known DNA damage response pathways - Rad54/Ku70 mutant cell line (AID 743015); also: nearly all actives have a fitted effect of over 60% in size; also: potency is read from the fitted curve at half-maximal effect
[5] = qHTS assay to identify small molecule antagonists of the androgen receptor (AR) signaling pathway - cell viability counter screen (AID 743033; also: nearly all actives have a fitted effect of over 45% in size; also: potency is read from the fitted curve at half-maximal effect)
[6] = qHTS assay to identify small molecule antagonists of the androgen receptor (AR) signaling pathway using the MDA cell line - cell viability counter screen (AID 743041; also: nearly all actives have a fitted effect of over 45% in size; also: potency is read from the fitted curve at half-maximal effect)
Procedure, shortened: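 MDA-kb2 AR-luc human breast carcinoma cells (MMTV-luciferase, AR/GR responsive) were treated with compounds plus R1881 agonist for 16 h at 37 °C. Viability was read as CellTiter-Fluor fluorescence in the same wells as the reporter assay.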

[7] = tested on: thyroid hormone receptor (rat, GH3 cells); assay: qHTS assay to identify small molecule agonists of the thyroid receptor (TR) signaling pathway (AID 743066; calls by dose curve)
[8] = target: Estrogen receptor (Homo sapiens) (UniProt P03372); assay: qHTS assay to identify small molecule antagonists of the estrogen receptor alpha (ER-alpha) signaling pathway (AID 743069; active = well fitted curve in the direction sought with a large enough effect in the signal ratio in the repeat runs, not every such curve was filed as active; inconclusive = weak or mixed curves, or effect the other way; inactive = no such curve, though single readings can be large or run the other way; the % refers to the signal ratio; also: potency is read from the fitted curve at half-maximal effect)
Procedure, shortened: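 HEK293 cells stably carrying an ER-alpha-UAS-bla beta-lactamase reporter were pre-cultured overnight in 2% charcoal-stripped FBS medium. Test compounds in DMSO were added together with 17beta-estradiol for 18 hr at 37C. Read-out was fluorescence after 2 hr with LiveBLAzer B/G FRET substrate at room temperature.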

[9] = target: Estrogen receptor (Homo sapiens) (UniProt P03372); assay: qHTS assay to identify small molecule agonists of the estrogen receptor alpha (ER-alpha) signaling pathway (AID 743075; calls by dose curve; also: potency is read from the fitted curve at half-maximal effect)
[10] = target: Estrogen receptor (Homo sapiens) (UniProt P03372); assay: qHTS assay to identify small molecule agonists of the estrogen receptor alpha (ER-alpha) signaling pathway using the BG1 cell line (AID 743079); details: BG1Luc4E2 cells, ERE-luciferase agonist, 22 h; activation: at 70.3 µM (top of the series); also: nearly all actives have a fitted effect of over 20% in size; also: potency is read from the fitted curve at half-maximal effect
[11] = qHTS assay to identify small molecule antagonists of the estrogen receptor alpha (ER-alpha) signaling pathway using the BG1 cell line (AID 743080; calls by dose curve;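 also: BG1 cells stimulated with 17beta-estradiol alongside compound; nearly all actives have a fitted effect of over 25% in size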; also: potency is read from the fitted curve at half-maximal effect); details: BG1Luc4E2 ERE-luciferase antagonist mode, luminescence; activity change, negative = inhibition: at 70.3 µM (top of the series)
Procedure, shortened: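 Endogenous full-length ER-alpha in BG1-Luc-4E2 cells drives a stably integrated 4×ERE luciferase gene; compounds were tested against 17beta-estradiol over 21.5 h, with luminescence and multiplexed viability fluorescence recorded.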

[12] = qHTS assay to identify small molecule antagonists of the estrogen receptor alpha (ER-alpha) signaling pathway using the BG1 cell line - cell viability counter screen (AID 743081);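 also: compound given together with 17beta-estradiol as the ER stimulus; nearly all actives have a fitted effect of over 45% in size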; also: potency is read from the fitted curve at half-maximal effect
[13] = qHTS assay to identify small molecule antagonists of the thyroid receptor (TR) signaling pathway (AID 743065); also: nearly all actives have a fitted effect of over 55% in size; also: potency is read from the fitted curve at half-maximal effect
Procedure, shortened: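 GH3.TRE-Luc rat pituitary cells carrying two TR response elements driving luciferase were plated for 4 h, given compound plus 1 nM T3 (final), and incubated 23.5 h at 37 C. ONE-Glo luminescence measured reporter inhibition; CellTiter-Fluor fluorescence tracked cytotoxicity.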

[14] = qHTS assay to identify small molecule antagonists of the estrogen receptor alpha (ER-alpha) signaling pathway - cell viability counter screen (AID 743074; calls by dose curve; also: nearly all actives have a fitted effect of over 45% in size; also: potency is read from the fitted curve at half-maximal effect)
Aromatase (Homo sapiens) = Aromatase (Homo sapiens) (UniProt P11511); assay: qHTS assay to identify aromatase inhibitors (AID 743083); also: nearly all actives have a fitted effect of over 55% in size; also: potency is read from the fitted curve at half-maximal effect
[15] = qHTS assay to identify small molecule antagonists of the thyroid receptor (TR) signaling pathway - cell viability counter screen (AID 743064); also: nearly all actives have a fitted effect of over 50% in size; also: potency is read from the fitted curve at half-maximal effect
Procedure, shortened: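 Rat GH3 pituitary tumor cells stably expressing two TR response elements driving luciferase were plated, rested 4 h, then dosed with library compounds and T3 (1 nM final). After 23.5 h at 37 °C, CellTiter-Fluor was added for 30 min and fluorescence recorded.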

Aromatase (Homo sapiens), sequence (P11511 whole entry, looked up): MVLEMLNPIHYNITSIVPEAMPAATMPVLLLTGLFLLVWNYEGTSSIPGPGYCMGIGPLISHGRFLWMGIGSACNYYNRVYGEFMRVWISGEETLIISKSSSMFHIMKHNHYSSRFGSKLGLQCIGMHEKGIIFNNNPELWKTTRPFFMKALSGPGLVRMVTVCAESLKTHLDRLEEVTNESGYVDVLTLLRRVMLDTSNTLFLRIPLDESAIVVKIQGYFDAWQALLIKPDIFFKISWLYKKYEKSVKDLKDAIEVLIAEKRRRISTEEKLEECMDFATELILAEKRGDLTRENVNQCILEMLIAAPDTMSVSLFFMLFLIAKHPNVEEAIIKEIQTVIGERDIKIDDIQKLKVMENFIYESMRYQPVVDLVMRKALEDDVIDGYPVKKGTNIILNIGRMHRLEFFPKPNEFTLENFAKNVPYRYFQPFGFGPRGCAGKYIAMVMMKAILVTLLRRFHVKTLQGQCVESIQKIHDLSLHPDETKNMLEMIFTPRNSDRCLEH
Estrogen receptor (Homo sapiens), sequence (P03372 whole entry, looked up): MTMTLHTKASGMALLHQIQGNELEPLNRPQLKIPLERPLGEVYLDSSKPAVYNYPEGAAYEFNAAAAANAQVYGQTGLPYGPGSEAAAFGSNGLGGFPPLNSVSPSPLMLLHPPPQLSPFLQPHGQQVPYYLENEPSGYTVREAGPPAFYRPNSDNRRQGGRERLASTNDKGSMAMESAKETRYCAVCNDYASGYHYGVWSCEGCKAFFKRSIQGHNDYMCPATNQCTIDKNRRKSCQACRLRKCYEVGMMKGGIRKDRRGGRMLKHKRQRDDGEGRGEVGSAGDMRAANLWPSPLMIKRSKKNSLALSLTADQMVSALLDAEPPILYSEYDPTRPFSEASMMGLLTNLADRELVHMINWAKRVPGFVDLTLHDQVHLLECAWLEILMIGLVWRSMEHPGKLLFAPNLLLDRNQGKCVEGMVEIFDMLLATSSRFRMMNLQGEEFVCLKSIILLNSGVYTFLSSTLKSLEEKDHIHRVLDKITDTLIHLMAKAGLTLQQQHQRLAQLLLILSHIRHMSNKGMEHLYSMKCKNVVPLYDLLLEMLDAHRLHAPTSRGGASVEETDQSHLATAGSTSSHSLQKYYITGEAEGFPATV

SMILES | Potency [1] | Potency [2] | Potency [3] | Potency [4] | Potency [5] | Potency [6] | Potency [7] | Potency [8] | Potency [9] | Potency [10] | Potency [11] | Potency [12] | Potency [13] | Potency [14] | Potency (Aromatase (Homo sapiens)) | Potency [15]
CC(C)c1ccc(O)c(C(C)C)c1 | inactive | 54.5 µM (active) | 54.5 µM (active) | 48.6 µM (active) | 49 µM (active) | inactive | inactive | inactive | inactive | inactive | 54.5 µM (active) | inactive |  |  |  | 
Cc1occc1SSc1ccoc1C | inactive | 19.3 µM (active) | 19.3 µM (active) | 15.4 µM (active) | inactive | inactive | inactive |  |  |  |  | inactive | 68.6 µM (active) | inactive | 30.6 µM (active) | 
CCCCCCCCCCCCCCNCCO | inactive | 11.9 µM (active) | 21.1 µM (active) | 11.9 µM (active) | inactive | inactive | inactive | inactive | inactive | 188 nM (active) |  | inactive |  | inactive | inactive | inactive
CCCCOC(=O)C(C)CC (stereo not drawn) | inactive | 12.2 µM (active) | 13.7 µM (active) | 13.7 µM (active) | 43.6 µM (active) | inactive | inactive | inactive | inactive | inactive | inactive | inactive | inactive | inactive | inactive | 
C[C@@]12C(=O)OC(=O)[C@]1(C)C1CCC2O1 | 1.29 µM (active) | inactive | inactive | inactive |  | 3.35 µM (active) | inactive | 4.06 µM [inconclusive] (active) | inactive |  |  |  | 2.02 µM (active) |  |  | 
CN(Cc1cc(Br)cc(Br)c1N)C1CCCCC1 | inactive | 10.6 µM (active) | 6.68 µM (active) | 10.6 µM (active) |  | inactive | inactive |  | inactive |  | inactive | inactive |  | inactive | inactive | 
Cc1c(-c2ccc(O)cc2)n(Cc2ccc(OCCN3CCCCCC3)cc2)c2ccc(O)cc12 | inactive | 11.9 µM (active) | 13.3 µM (active) | 13.3 µM (active) |  |  |  |  |  |  |  |  |  | inactive | 0.0211 µM (active) | 
CCCCCCC(C)Nc1ccc(Nc2ccccc2)cc1 (stereo not drawn) | 49 µM (active) | 17.2 µM (active) | 15.4 µM (active) | 17.2 µM (active) |  | inactive | inactive |  |  |  |  | inactive | 43.3 µM (active) |  | inactive | 61.1 µM (active)
NC1(c2ccc(-c3nc4ccn5c(=O)[nH]nc5c4cc3-c3ccccc3)cc2)CCC1 | inactive | 1.19 µM (active) | 5.31 µM (active) | 1.33 µM (active) |  |  |  |  | 21.3 µM [activator] (active) | inactive |  | inactive | 13.3 µM (active) |  | inactive | 
CCCCCCOc1cc(C)c(O)c(C)c1C | 49.6 µM (active) | 19.6 µM (active) | 22 µM (active) | 15.5 µM (active) |  | inactive | inactive |  | inactive | inactive |  | inactive | 55.1 µM (active) | inactive | 43.8 µM (active) | 
CCCCN(CCCC)CCC(O)c1cc2c(Cl)cc(Cl)cc2c2cc(C(F)(F)F)ccc12 (stereo not drawn) | inactive | 11.4 µM (active) |  | 10.1 µM (active) | inactive | inactive |  | inactive | inactive | inactive | inactive | inactive |  | inactive | inactive | 
c1ccc(Nc2cccc3ccccc23)cc1 | 44.2 µM (active) | 69.5 µM (active) | 61.9 µM (active) and 61.1 µM (active) | 55.2 µM (active) and 61.1 µM (active) |  | inactive | inactive |  | 44.2 µM [inconclusive] (active) and 17.4 µM [activator] (active) | 13.9 µM (active) and 9.69 µM (active) | inactive | inactive | 69.5 µM (active) | inactive | 43.8 µM (active) and 61.1 µM (active) | 
SCCCCCCCCS | inactive | 68.6 µM (active) |  | 54.5 µM (active) | inactive | inactive | inactive |  |  |  |  | inactive | inactive | inactive | inactive | 
CSc1c(Cl)c(Cl)c(Cl)c(Cl)c1Cl | inactive | inactive |  | inactive | inactive | inactive |  |  |  |  |  | inactive |  |  | inactive | 
CCN(CC)CCCN(c1ccccc1)C1Cc2ccccc2C1 | 23.9 µM (active) | 0.531 µM (active) | 0.944 µM (active) | 1.5 µM (active) |  | 11.9 µM (active) |  |  | inactive |  |  | 29.8 µM (active) |  | 19 µM (active) | 26.6 µM (active) | 2.98 µM (active)
CNCC[C@H](Oc1cccc2ccccc12)c1cccs1 | inactive | 5.31 µM (active) | 9.44 µM (active) | 9.44 µM (active) |  | 24.8 µM (active) |  |  |  |  |  |  |  |  |  | 7.5 µM (active)
C=CC(=O)OCC(O)COc1ccccc1 (stereo not drawn) | 38.9 µM (active) | 24.3 µM (active) | 27.3 µM (active) | 30.6 µM (active) |  |  | inactive |  | inactive | inactive |  | inactive |  | inactive | 68.6 µM (active) | 54.5 µM (active)
